Screening results (PubChem BioAssay)
Pf growth 48h: inhibits P. falciparum growth in the first generation, 48 h; AID 504832; P. falciparum luciferase growth in erythrocytes, 48 h; 310,000 compounds, 5.9% hits; Potency, µM (doses to about 28.7 µM), for inactives: at the top dose activity change, negative = inhibition, usual class: inhibitors; further: potency means the concentration at half of the fitted maximal effect; on the % scale 0 is the no-effect control and ±100 the full control effect
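Firefly luciferase activity from engineered P. falciparum reports growth; inhibitors lower the luminescent signal. Cultures contained 2% hematocrit erythrocytes at 0.1% final parasitemia.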
SARS PLpro yeast: SARS-CoV PLP inhibition in yeast | Potency, µM (series often up to 32.9 µM), for inactives: top-dose activity, positive = growth rescue, usual class: activators | 330,000 compounds, 0.19% hits | AID 485353 | S. cerevisiae expressing SARS-CoV PLpro, growth rescue; calls by dose curve; further: potency means the concentration at half of the fitted maximal effect; 0% is about no effect; nearly all actives have a fitted effect of over 55% in size
Shiga inhibitor: inhibitors of Shiga toxin in Vero cells; AID 2315; inhibition, % at 38.7 µM; Vero cells, Shiga toxin protein synthesis inhibition reporter; 290,000 compounds, 9.2% hits; in the data active means inhibition mostly above about 28%, no sharp cut-off; inactive means mostly below about 43%; further: 0% is about no effect
Pf growth 96h: P. falciparum growth inhibition at 96 hour, primary screen for plastid delayed-death inhibitors; Potency, µM (top dose mostly 28.7 µM), for the others: at the highest dose activity change, negative = inhibition, most hits filed as inhibitors; P. falciparum luciferase reporter growth, 96 h; 320,000 compounds, 6.9% hits; further: potency means the concentration at half of the fitted maximal effect; on the % scale 0 is the no-effect control and ±100 the full control effect
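Parasite growth measured via integrated firefly luciferase reporter in P. falciparum. Infected erythrocytes at 2% hematocrit, 0.05% parasitemia final were treated 96 hours at 37 C under 5% CO2, and luminescence was read.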
NS1 inh: influenza NS1 inhibition. 270,000 compounds, 0.4% hits. Potency, µM (series often up to 46.1 µM), for inactives: at the highest dose activity, positive = more growth; calls by dose curve; further: potency means the concentration at half of the fitted maximal effect; actives are rising curves; nearly all actives have a fitted effect of over 50% in size
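Read-out: OD600 growth recovery of NS1-expressing budding yeast. Cells grown overnight at 30C in -URA glucose medium, washed, resuspended and diluted 1:100 in 2% galactose assay medium, pH 6.0. Same strain lacking NS1 served as positive control.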
CHX counter: affects cycloheximide protein synthesis inhibition readout, counter-screen. cell reporter, cycloheximide protein synthesis inhibition counterscreen. max response, %. 300,000 compounds, 12% hits; in the data active means max response mostly above about 13%, no sharp cut-off; inactive means mostly below about 14%; further: read at 38.3 µM for the half of the compounds with a filed dose; 0% is about no effect
* hit, by the source's call; ? = inconclusive; · = not tested or not shown. In the library only some 21% were active in any assay of this set; here they are far more common. Unless noted, the call rests on the fitted dose curve; in most records, active means well fitted inhibition curve with a large enough effect; inconclusive means small, poorly fitted or top-dose-only effect, or another doubt; inactive means no such curve, though single readings can be large or run the other way.

SMILES	Pf growth 48h	SARS PLpro yeast	Shiga inhibitor	Pf growth 96h	NS1 inh	CHX counter
CCn1c(=O)c(C(=O)NCc2ccc(F)cc2)c(O)c2ccccc21	-2.5%	-3.9%	-4.0	11.7µM*	4.4%	-2.6
CN1CCc2cc(Cl)c(O)cc2[C@H]2c3ccccc3CC[C@@H]21	12µM*	·	·	9.53µM*	·	·
Cc1nn(-c2ccccc2)c(C)c1-c1ccccc1O	-4.8%	-7.5%	39.0	15.5%	-11.8%	10.9
COc1cc(OC)cc(C(=O)N[C@H](C(=O)NC23CC4CC(CC(C4)C2)C3)C(C)C)c1	10.4µM*	-6.2%	-16.9	·	-1.3%	-4.1
CCOC(=O)[C@@H]1[C@H]2COc3cc(OC)ccc3[C@H]2N2C(=O)N(c3cccc(Cl)c3)C(=O)[C@]12C	?	-17.9%	-3.3	?	21.0%	1.4
O=C(NC(=S)Nc1cccc2cccnc12)c1ccccc1	27.0%	-4.4%	1.5	35.5%	5.7%	-3.6
CSc1nnc(-c2cccn(Cc3ccccc3)c2=O)o1	1.1%	0.1%	31.5	?	·	11.0
CCN1/C(=C\C=C(C(C)=O)C(C)=O)Sc2ccccc21	0.1%	0.9%	16.4	-9.6%	·	18.9*
O=C(COC(=O)c1cnc(Cl)c(Cl)c1)NC1CC1	·	-2.8%	·	·	·	·
COc1cc2c(cc1OC)-c1cc(N3CCc4ccccc43)nc(=O)n1CC2	?	-0.2%	-4.2	11.7µM*	-1.6%	0.7
O=C(CNC(=O)c1ccc2c(c1)OCCO2)N/N=C/c1ccc(Cl)cc1	5.5%	-3.8%	2.4	-29.4%	·	11.0
COCCn1c(-c2ccc(Br)cc2)nc2oc3cc(OC)ccc3c(=O)c2c1=O	8.28µM*	1.7%	-4.4	?	-33.4%	-3.5
COc1cc(/C=N/NC(=O)Cn2cnc3ccccc3c2=O)ccc1O	11.4%	0.1%	-1.7	15.2%	-2.1%	-7.6
COc1ccccc1CCNC(=O)C(=O)NCC1OCCN1S(=O)(=O)c1cccs1 (centres undefined)	-15.5%	-5.1%	24.6*	?	-39.2%	33.6*
O=C(CC1NC(=S)NC1=O)c1ccc(Cl)cc1 (centres undefined)	3.8%	0.2%	9.3	22.5%	-0.7%	-0.4
O=C1C2=C(Nc3cc([N+](=O)[O-])ccc3N2)O[C@@H]1c1ccc([C@H]2OC3=C(Nc4ccc([N+](=O)[O-])cc4N3)C2=O)cc1	·	·	·	·	7.9%	·
Fc1ccccc1CNC(=S)NC1CCCCC1	-2.4%	4.4%	11.1	4.15µM*	-24.9%	3.5
Cc1[nH]c(=O)c(S(=O)(=O)c2ccccc2)c(C)c1Cl	-12.8%	-0.8%	-2.2	-12.4%	8.2%	1.9
CCN(CC(=O)Nc1cc(Cl)ccc1C)C(=O)c1ccc(=O)n(Cc2ccccc2)n1	?	3.6%	-13.1	9.28µM*	-3.3%	1.8
CCC(=O)Nc1nnc(SCC(=O)Nc2ccc3c(c2)OCO3)s1	25.3%	-8.8%	-8.1	-1.3%	-8.4%	-0.9
Cc1ccc(OCC(=O)NCC(=O)Nc2ccc(F)cc2)c([N+](=O)[O-])n1	23.6%	-6.1%	-3.0	77.5%	5.2%	-1.1
Cc1cc(C)n(-c2ccc(C(=O)Nc3cccnc3Cl)cc2)n1	-0.8%	1.3%	13.5	20.8%	-5.4%	5.3
CCOC(=O)c1oc2cc(C)cc(C)c2c1C	4.7%	-0.5%	-0.9	14.7%	4.9%	-1.9
CCN(CC)c1ccc(C=Nc2cc(C)cc(C)c2)c(O)c1	23.1%	4.7%	6.4	-12.3%	2.6%	-1.9
COc1cc(OC)c(OC)cc1/C=N/NC(=O)CSc1ccccc1F	21.5%	1.1%	21.3	12.3%	0.9%	-1.8
SMILES	Pf growth 48h	SARS PLpro yeast	Shiga inhibitor	Pf growth 96h	NS1 inh	CHX counter
COC(=O)C1=C(c2ccc(F)cc2OCc2ccccc2)C[C@@H]2CC[C@H]1N2C(=O)NCc1cccc(F)c1	2.33µM*	6.7%	·	?	·	·
O=C(/C=C/c1nc2ccccc2s1)N1CCCCCC1	355.7%	-0.7%	52.6*	44.7%	·	35.4*
COc1ccc(C(=O)/C=C/c2cn(CN3CCN(C)CC3)c3ccccc23)cc1	·	-14.9%	49.3*	?	-109.5%	43.3*
C=CCN1CC(C(=O)N2CCC(Cc3ccc(Cl)cc3)(C(=O)OCC)CC2)CC1=O (centres undefined)	?	-0.5%	12.9	-3.1%	-2.9%	-1.9
Cc1cc(C)c(C)c(S(=O)(=O)N2CCN(C(=O)c3cc(=O)[nH]c4ccccc34)CC2)c1C	?	-7.3%	-27.8	?	14.0%	-2.6
O=C1OC(C(=O)Nc2ccccc2)Cc2ccccc21 (centres undefined)	44.9%	1.3%	64.1*	66.9%	·	40.9*
COc1ccc(CNC(=O)c2c(O)c3cc(OC)c(OC)cc3[nH]c2=O)cc1OC	-2.0%	-10.0%	-3.9	?	15.5%	-1.5
COC(=O)[C@H](Cc1ccccc1)N(C)S(=O)(=O)c1cccc(S(=O)(=O)N(C)[C@@H](Cc2ccccc2)C(=O)OC)c1	0.0%	8.3%	-8.5	10.4µM*	18.1%	0.3
O=C(NN1C(=O)c2ccccc2C1=O)C1CCCCC1	?	-0.4%	-1.8	?	-7.3%	-3.2
